{
  "source": "PubChem BioAssay AID1654",
  "about": "(Sanford-Burnham Center for Chemical Genomics, 2009)",
  "note": "Out of some 290,000 compounds screened, about 1,500 (0.52%) were called active. Rule as the data show it: active = inhibition above about 50%; inactive = the rest. For the sample, actives were picked, then their nearest neighbours and some compounds at random.",
  "data": [
    {"biological_target": "Dual specificity protein phosphatase 3 (Homo sapiens) (UniProt P51452)", "sequence (P51452 whole entry, looked up)": "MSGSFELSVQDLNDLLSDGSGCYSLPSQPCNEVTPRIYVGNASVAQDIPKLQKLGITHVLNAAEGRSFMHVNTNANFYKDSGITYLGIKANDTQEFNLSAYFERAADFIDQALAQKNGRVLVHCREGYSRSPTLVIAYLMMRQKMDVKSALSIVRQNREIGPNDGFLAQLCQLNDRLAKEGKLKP", "assay": "VHR1 phosphatase inhibitors, primary screen, biochemical, absorbance, uHTS (AID 1654)", "conditions": "recombinant VHR phosphatase, pNPP absorbance, at 13.3 µM, hits give high values", "values": [
      {"smiles": "CCc1ccc(CNC(=O)C2CCN(c3nnc(C)c4c(C)n(-c5ccc(C)cc5)nc34)CC2)cc1", "inhibition": "-20.3% (inactive)"},
      {"smiles": "COc1cccc(NC(=S)NCCCN2CCOCC2)c1", "inhibition": "16.2% (inactive)"},
      {"smiles": "CC(C)c1ccc(NC2CCCN(C(=O)c3ccncc3)C2)cc1", "note": "(stereo not given)", "inhibition": "13.7% (inactive)"},
      {"smiles": "Cc1c(Cl)cccc1NC(=S)NCC(O)c1ccccc1", "note": "(stereo not given)", "inhibition": "2.3% (inactive)"},
      {"smiles": "Cc1cc(C)nc(NNC2=CC(=O)CC(C)(C)C2)n1", "inhibition": "51.3% (active)"},
      {"smiles": "CCCCc1ccc(NC(=S)NCCCN2CCOCC2)cc1", "inhibition": "52.9% (active)"},
      {"smiles": "Cc1cc(C)nc(SC2CCCCC2NS(=O)(=O)c2ccc(Cl)cc2)n1", "note": "(stereo not given)", "inhibition": "1.5% (inactive)"},
      {"smiles": "COc1ccc2oc(=O)cc(CN3CCOCC3)c2c1", "inhibition": "-2.3% (inactive)"},
      {"smiles": "COc1cc(C(=S)NCc2ccccc2)cc(Br)c1O", "inhibition": "25.9% (inactive)"},
      {"smiles": "CCOC(=O)c1sc2nc(C)[nH]c(=O)c2c1C", "inhibition": "21.7% (inactive)"},
      {"smiles": "Cc1cc(OC(=O)c2ccc(OC(C)C)cc2)c([N+](=O)[O-])c(=O)[nH]1", "inhibition": "-18% (inactive)"},
      {"smiles": "Cc1cc(C)c(S(=O)(=O)c2cc(F)ccc2C)c(=O)[nH]1", "inhibition": "56.9% (active)"},
      {"smiles": "Nc1nonc1-n1nnc(C(=O)N/N=C\\c2ccncc2)c1CN1CCCCC1", "inhibition": "13% (inactive)"},
      {"smiles": "C=CCN1C(=NC(=O)COc2ccccc2)SC2CS(=O)(=O)CC21", "note": "(stereo not given)", "inhibition": "19% (inactive)"},
      {"smiles": "Cc1cc(C)cc(NC(=S)NCCCN2CCOCC2)c1", "inhibition": "-2.7% (inactive)"},
      {"smiles": "N#Cc1c(-c2ccccc2)nc(SCc2ccc([N+](=O)[O-])cc2)[nH]c1=O", "inhibition": "4.1% (inactive)"},
      {"smiles": "NC(=O)N1CCc2ccccc21", "inhibition": "30.9% (inactive)"},
      {"smiles": "Cc1ccc(S(=O)(=O)NCC(=O)N2CCOCCOCCOCCOCC2)cc1", "inhibition": "33.9% (inactive)"},
      {"smiles": "CC(C)CCNC(=O)C1CCCN(S(=O)(=O)c2ccc(F)cc2)C1", "note": "(stereo not given)", "inhibition": "53.4% (active)"},
      {"smiles": "COCCNC(=O)C1CCN(C(=O)C2CC(=O)N(c3ccc(C)cc3)C2)CC1", "note": "(stereo not given)", "inhibition": "50% (active)"},
      {"smiles": "Cc1ccc(NC(=S)N(Cc2ccco2)C(C)c2cccs2)cc1", "note": "(stereo not given)", "inhibition": "20.7% (inactive)"},
      {"smiles": "CCOCCCNCc1cc(Br)ccc1OCC", "inhibition": "3% (inactive)"},
      {"smiles": "CCOCCCNCc1ccc(OCc2ccc(F)cc2)c(OC)c1", "inhibition": "23.4% (inactive)"},
      {"smiles": "O=C(Nc1cc(-c2nc3ncccc3o2)ccc1Cl)c1ccco1", "inhibition": "24% (inactive)"},
      {"smiles": "Cc1c(C(=O)O)nnn1-c1nonc1N", "inhibition": "17.9% (inactive)"},
      {"smiles": "O=C(O)C1=NN(c2c(F)c(F)cc(F)c2F)C(=O)CC1", "inhibition": "-11.9% (inactive)"},
      {"smiles": "COC(=O)c1c(NC(=O)COc2ccc(Cl)cc2Cl)sc2c1CC(C)(C)NC2(C)C", "inhibition": "7.7% (inactive)"},
      {"smiles": "Fc1ccc(/C=N/n2c(COc3ccccc3)n[nH]c2=S)cc1", "inhibition": "26.3% (inactive)"},
      {"smiles": "COc1ccc(NC2CCCN(C(=O)c3ccncc3)C2)cc1", "note": "(stereo not given)", "inhibition": "54.2% (active)"},
      {"smiles": "CCC(CC)C(=O)N1CCN(c2cccc(C)c2C)CC1", "inhibition": "-4.1% (inactive)"},
      {"smiles": "COC(=O)CN1C(=O)[C@H]2[C@@H](/C=C/c3ccccc3)N3C(=O)CN(Cc4ccccc4)C(=O)[C@@]3(Cc3ccccc3)[C@H]2C1=O", "inhibition": "13.4% (inactive)"},
      {"smiles": "COc1cc(/C=C2\\C(=N)N3N=C(CC(=O)N4CCOCC4)SC3=NC2=O)cc(OC)c1OC", "inhibition": "-15.7% (inactive)"},
      {"smiles": "CSc1ccccc1-c1nnc(-c2ccc(Cl)cc2)o1", "inhibition": "25.3% (inactive)"},
      {"smiles": "COC(=O)NNC1=CC(=O)CC(C)(C)C1", "inhibition": "1.2% (inactive)"},
      {"smiles": "CCOc1ccc(NC(=O)CN2CCN(CC(=O)Nc3ccc(OC)cc3)CC2)cc1", "inhibition": "-3.3% (inactive)"},
      {"smiles": "CN(C(=O)COC(=O)CNC(=O)C12CC3CC(CC(C3)C1)C2)c1ccccc1", "inhibition": "14.5% (inactive)"},
      {"smiles": "CCc1ccc(N2CC(C(=O)Nc3ccc(S(=O)(=O)Nc4nccs4)cc3)CC2=O)cc1", "note": "(stereo not given)", "inhibition": "-2.6% (inactive)"},
      {"smiles": "COc1ccc(CCNC(=O)C2CCCN(S(=O)(=O)c3ccc(OC)cc3)C2)cc1", "note": "(stereo not given)", "inhibition": "-35.9% (inactive)"},
      {"smiles": "COc1ccc(Nc2cc(=O)oc3ccccc23)cc1", "inhibition": "11.9% (inactive)"},
      {"smiles": "Cc1ccc(NC(=S)N(CCCN2CCC(C)CC2)Cc2ccco2)cc1", "inhibition": "53.6% (active)"},
      {"smiles": "COc1ccc(CN(C)C(=O)c2cc(-c3ccc(C)cc3C)nc3ccccc23)c(OC)c1OC", "inhibition": "-8.1% (inactive)"},
      {"smiles": "Cc1ccccc1NC(=O)CN1C(=O)N/C(=C\\c2cccn2-c2cccc(C(=O)O)c2)C1=O", "inhibition": "35.6% (inactive)"},
      {"smiles": "CCN(CC)c1ccc(/C=N/NC(=O)CNC(=O)c2cccs2)cc1", "inhibition": "10.2% (inactive)"},
      {"smiles": "Cc1cccc(C(=O)N2CCCC(Nc3ccc(C(C)C)cc3)C2)n1", "note": "(stereo not given)", "inhibition": "10.8% (inactive)"},
      {"smiles": "COc1ccc(N2CCN(C(C)=C3C(=O)c4ccccc4C3=O)CC2)cc1", "inhibition": "30.2% (inactive)"},
      {"smiles": "C=CCN1C(=O)C2(OCCCO2)c2cccc(Cl)c21", "inhibition": "19.2% (inactive)"},
      {"smiles": "COc1ccc(OC)c(CNC(=O)Cn2nc(C)c3c(C)n(-c4ccc(C)cc4)nc3c2=O)c1", "inhibition": "-9% (inactive)"},
      {"smiles": "CCOc1ccc(CN2CCN(CCCc3ccccc3)C(CCO)C2)cc1", "note": "(stereo not given)", "inhibition": "8.1% (inactive)"},
      {"smiles": "Cc1c(CCC(=O)O)c(=O)oc2cc3occ(-c4ccccc4)c3cc12", "inhibition": "-4.9% (inactive)"},
      {"smiles": "CCc1ccc(NC(=O)CN2CCC(C(=O)c3ccc(OC)cc3)CC2)cc1", "inhibition": "52% (active)"},
      {"smiles": "CCOc1ncccc1C(=O)N(CC)CC(=O)Nc1ccc(NC(C)=O)cc1", "inhibition": "1.3% (inactive)"},
      {"smiles": "CC(=O)Nc1ccc(Nc2ncnc3c2nnn3Cc2ccccc2Cl)cc1", "inhibition": "52% (active)"},
      {"smiles": "CC(=O)c1cccc(NC(=O)C2CCCN2S(=O)(=O)c2cccc3nsnc23)c1", "note": "(stereo not given)", "inhibition": "54.2% (active)"},
      {"smiles": "CCCCOP(=O)(c1ccc(N(C)C)cc1)C(O)c1cc(OC)ccc1OC", "note": "(stereo not given)", "inhibition": "6.1% (inactive)"},
      {"smiles": "Cc1ccc(S(=O)(=O)N(CC(O)CN2C(=O)NC(C)(C)C2=O)c2cccc([N+](=O)[O-])c2)cc1", "note": "(stereo not given)", "inhibition": "6.7% (inactive)"},
      {"smiles": "Cc1c(CCC(=O)O)c(=O)oc2cc(OCc3ccc(Br)cc3)ccc12", "inhibition": "2.4% (inactive)"},
      {"smiles": "Cc1cc(C)nc(NS(=O)(=O)c2ccc(N3C(=O)C4CCCCC4C3=O)cc2)n1", "note": "(stereo not given)", "inhibition": "57.6% (active)"},
      {"smiles": "O=C1C(Cl)=C(N2CCOCC2)C(=O)N1c1ccccc1", "inhibition": "29.6% (inactive)"},
      {"smiles": "COc1cccc(-c2coc3cc4oc(=O)c(CC(=O)O)c(C)c4cc23)c1", "inhibition": "57.3% (active)"},
      {"smiles": "CC(=O)N1CCCc2cc(S(=O)(=O)N3CCCC(C(=O)NCc4ccc(Cl)cc4)C3)ccc21", "note": "(stereo not given)", "inhibition": "5.3% (inactive)"}
    ]}
  ]
}
